Reference: the supplement of paper PMC7411054
Where a name gives a salt, the structure may show the parent alone.

Key:
Conditions in all cases: treatment time: 24 h
A549-ACTB-RAB5A [1] = test: lowest phenotypically active concentration; higher = less potent
Outline: (§1)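 Phenotypic activity depended on meeting both a deviation and a reproducibility criterion. The fifteen gene-edited A549, HepG2 and WPMY1 reporter lines were treated at 0.3, 1, 3 or 9 µM for 24 h, four wells each, then imaged live with features normalised to solvent control wells. Deviation required ≥3 of 4 wells past the 95th percentile of control Euclidean distances, and reproducibility a median replicate Pearson correlation above the 95th percentile of non-replicates.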

A549-CANX-COX4 [2] = test: as above
Outline: as §1

A549-GM130-SQSTM1 [3] = test: as above
Outline: as §1

A549-TP53BP1-CLTA [4] = test: as above
Outline: as §1

A549-TUBA1B-RELA [5] = test: as above
Outline: as §1

A549-ACTB-RAB5A [6] = test: phenotypically active (imaging signature differs from DMSO and reproducible) at any of 0.3-9 uM (binary (1 = active, 0 = inactive)); higher = active
Outline: as §1

A549-CANX-COX4 [7] = test: as above
Outline: as §1

A549-GM130-SQSTM1 [8] = test: as above
Outline: as §1

A549-TP53BP1-CLTA [9] = test: as above
Outline: as §1

A549-TUBA1B-RELA [10] = test: as above
Outline: as §1

HepG2-ACTB-RAB5A = test: as above
Outline: as §1

HepG2-CANX-COX4 = test: as above
Outline: as §1

HepG2-GM130-SQSTM1 = test: as above
Outline: as §1

HepG2-TP53BP1-CLTA = test: as above
Outline: as §1

HepG2-TUBA1B-RELA = test: as above
Outline: as §1

WPMY1-ACTB-RAB5A = test: as above
Outline: as §1

WPMY1-CANX-COX4 = test: as above
Outline: as §1

WPMY1-GM130-SQSTM1 = test: as above
Outline: as §1

WPMY1-TP53BP1-CLTA = test: as above
Outline: as §1

WPMY1-TUBA1B-RELA = test: as above
Outline: as §1

COc1cc2nc(-c3cc(F)ccc3O)nc(N[C@@H]3CNC[C@H]3C(C)(C)O)c2cc1OC
3 µM: lowest phenotypically active concentration (A549-ACTB-RAB5A [1])
9 µM: lowest phenotypically active concentration (A549-CANX-COX4 [2]) | lowest phenotypically active concentration (A549-GM130-SQSTM1 [3]) | lowest phenotypically active concentration (A549-TP53BP1-CLTA [4]) | lowest phenotypically active concentration (A549-TUBA1B-RELA [5])
active: phenotypically active (A549-ACTB-RAB5A [6]) 1 | phenotypically active (A549-CANX-COX4 [7]) 1 | phenotypically active (A549-GM130-SQSTM1 [8]) 1 | phenotypically active (A549-TP53BP1-CLTA [9]) 1 | phenotypically active (A549-TUBA1B-RELA [10]) 1 | phenotypically active (HepG2-ACTB-RAB5A) 1 | phenotypically active (HepG2-CANX-COX4) 1 | phenotypically active (HepG2-GM130-SQSTM1) 1 | phenotypically active (HepG2-TP53BP1-CLTA) 1 | phenotypically active (HepG2-TUBA1B-RELA) 1 | phenotypically active (WPMY1-ACTB-RAB5A) 1 | phenotypically active (WPMY1-CANX-COX4) 1 | phenotypically active (WPMY1-GM130-SQSTM1) 1 | phenotypically active (WPMY1-TP53BP1-CLTA) 1 | phenotypically active (WPMY1-TUBA1B-RELA) 1

CN1CCN(c2ccc(OC(F)(F)F)c(Nc3ncc4c(n3)-c3c(c(C(N)=O)nn3CCO)CC4)c2)CC1
≤ 0.3 µM: lowest phenotypically active concentration (A549-ACTB-RAB5A [1]) | lowest phenotypically active concentration (A549-CANX-COX4 [2]) | lowest phenotypically active concentration (A549-GM130-SQSTM1 [3]) | lowest phenotypically active concentration (A549-TP53BP1-CLTA [4]) | lowest phenotypically active concentration (A549-TUBA1B-RELA [5])
active: phenotypically active (A549-ACTB-RAB5A [6]) 1 | phenotypically active (A549-CANX-COX4 [7]) 1 | phenotypically active (A549-GM130-SQSTM1 [8]) 1 | phenotypically active (A549-TP53BP1-CLTA [9]) 1 | phenotypically active (A549-TUBA1B-RELA [10]) 1 | phenotypically active (HepG2-ACTB-RAB5A) 1 | phenotypically active (HepG2-CANX-COX4) 1 | phenotypically active (HepG2-GM130-SQSTM1) 1 | phenotypically active (HepG2-TP53BP1-CLTA) 1 | phenotypically active (HepG2-TUBA1B-RELA) 1 | phenotypically active (WPMY1-ACTB-RAB5A) 1 | phenotypically active (WPMY1-CANX-COX4) 1 | phenotypically active (WPMY1-GM130-SQSTM1) 1 | phenotypically active (WPMY1-TP53BP1-CLTA) 1 | phenotypically active (WPMY1-TUBA1B-RELA) 1

COc1ccc(-c2cc3c(C)nc(N)nc3n([C@H]3CC[C@H](OCCO)CC3)c2=O)cn1
≤ 0.3 µM: lowest phenotypically active concentration (A549-ACTB-RAB5A [1]) | lowest phenotypically active concentration (A549-CANX-COX4 [2]) | lowest phenotypically active concentration (A549-GM130-SQSTM1 [3]) | lowest phenotypically active concentration (A549-TP53BP1-CLTA [4]) | lowest phenotypically active concentration (A549-TUBA1B-RELA [5])
active: phenotypically active (A549-ACTB-RAB5A [6]) 1 | phenotypically active (A549-CANX-COX4 [7]) 1 | phenotypically active (A549-GM130-SQSTM1 [8]) 1 | phenotypically active (A549-TP53BP1-CLTA [9]) 1 | phenotypically active (A549-TUBA1B-RELA [10]) 1 | phenotypically active (HepG2-ACTB-RAB5A) 1 | phenotypically active (HepG2-CANX-COX4) 1 | phenotypically active (HepG2-GM130-SQSTM1) 1 | phenotypically active (HepG2-TP53BP1-CLTA) 1 | phenotypically active (HepG2-TUBA1B-RELA) 1 | phenotypically active (WPMY1-ACTB-RAB5A) 1 | phenotypically active (WPMY1-CANX-COX4) 1 | phenotypically active (WPMY1-GM130-SQSTM1) 1 | phenotypically active (WPMY1-TP53BP1-CLTA) 1 | phenotypically active (WPMY1-TUBA1B-RELA) 1

O=C(Nc1cccc(Cl)c1)Nc1ncc(CCNc2ncnc3ccsc23)s1 [SNS 314 mesylate]
active: phenotypically active (A549-ACTB-RAB5A [6]) 1 | phenotypically active (A549-CANX-COX4 [7]) 1 | phenotypically active (A549-GM130-SQSTM1 [8]) 1 | phenotypically active (A549-TP53BP1-CLTA [9]) 1 | phenotypically active (A549-TUBA1B-RELA [10]) 1 | phenotypically active (HepG2-ACTB-RAB5A) 1 | phenotypically active (HepG2-CANX-COX4) 1 | phenotypically active (HepG2-GM130-SQSTM1) 1 | phenotypically active (HepG2-TP53BP1-CLTA) 1 | phenotypically active (HepG2-TUBA1B-RELA) 1 | phenotypically active (WPMY1-ACTB-RAB5A) 1 | phenotypically active (WPMY1-CANX-COX4) 1 | phenotypically active (WPMY1-GM130-SQSTM1) 1 | phenotypically active (WPMY1-TP53BP1-CLTA) 1 | phenotypically active (WPMY1-TUBA1B-RELA) 1
≤ 0.3 µM: lowest phenotypically active concentration (A549-ACTB-RAB5A [1]) | lowest phenotypically active concentration (A549-CANX-COX4 [2]) | lowest phenotypically active concentration (A549-GM130-SQSTM1 [3]) | lowest phenotypically active concentration (A549-TP53BP1-CLTA [4]) | lowest phenotypically active concentration (A549-TUBA1B-RELA [5])

CO[C@H]1C[C@@H]2CC[C@@H](C)[C@@](O)(O2)C(=O)C(=O)N2CCCC[C@H]2C(=O)O[C@H]([C@H](C)C[C@@H]2CC[C@@H](OC(=O)C(C)(CO)CO)[C@H](OC)C2)CC(=O)[C@H](C)C=C(C)[C@@H](O)[C@@H](OC)C(=O)[C@H](C)C[C@H](C)C=CC=CC=C1C [Temsirolimus]
≤ 0.3 µM: lowest phenotypically active concentration (A549-ACTB-RAB5A [1]) | lowest phenotypically active concentration (A549-CANX-COX4 [2]) | lowest phenotypically active concentration (A549-GM130-SQSTM1 [3]) | lowest phenotypically active concentration (A549-TUBA1B-RELA [5])
3 µM: lowest phenotypically active concentration (A549-TP53BP1-CLTA [4])
active: phenotypically active (A549-ACTB-RAB5A [6]) 1 | phenotypically active (A549-CANX-COX4 [7]) 1 | phenotypically active (A549-GM130-SQSTM1 [8]) 1 | phenotypically active (A549-TP53BP1-CLTA [9]) 1 | phenotypically active (A549-TUBA1B-RELA [10]) 1 | phenotypically active (HepG2-ACTB-RAB5A) 1 | phenotypically active (HepG2-CANX-COX4) 1 | phenotypically active (HepG2-GM130-SQSTM1) 1 | phenotypically active (HepG2-TP53BP1-CLTA) 1 | phenotypically active (HepG2-TUBA1B-RELA) 1 | phenotypically active (WPMY1-ACTB-RAB5A) 1 | phenotypically active (WPMY1-CANX-COX4) 1 | phenotypically active (WPMY1-GM130-SQSTM1) 1 | phenotypically active (WPMY1-TP53BP1-CLTA) 1 | phenotypically active (WPMY1-TUBA1B-RELA) 1
